Compound activity: PubChem BioAssay, National Center for Advancing Translational Sciences (NCATS)
a7 integrin act – integrin-mediated muscular dystrophy alleviation activation; alpha7betagal myoblasts, beta-gal FDG fluorescence, 48 h; Potency, µM (highest dose often 38.3 µM), inactives show at the top dose activation, actives largely listed as activators; hit rate 0.064% among 350,000; AID 624291;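 also: 100% = response of the positive control SU9516; nearly all actives have a fitted effect of over 60% in size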
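alpha7betagal+/- myoblasts (passage 13, 250/well) treated 48 h at 37C with compounds at 1:260 dilution of DMSO stock. Lysed, then beta-galactosidase activity read as FDG fluorescence (ex 480/em 540) after 30 min, with pre-read for autofluorescence.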
VP16 counter – counter-screen for ROR gamma inhibitors: Gal4-VP16 reporter. hit rate 3.5% among 310,000. Drosophila S2 Gal4-VP16 UAS-luciferase, luminescence, 20 h. Potency, µM (titrated, usually from 53.6 µM), inactives show at the highest dose activity, negative = inhibition, most hits filed as inhibitors. AID 2546;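 also: Gal4-VP16 expression switched on by copper sulfate through the metallothionein promoter; % is scaled to controls: 0 for no effect and ±100 for the full control effect; nearly all actives have a fitted effect of over 50% in size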
Chronic BCR inh – chronic active BCR signaling inhibition | ABC-DLBCL IkBa-CBG/CBR reporter, luminescence ratio, 4 h | Potency, µM (titrated, usually from 46.1 µM), without a hit: top-dose activity change, negative = inhibition, usual class: inhibitors | hit rate 0.05% among 340,000 | AID 493014; active = well fitted inhibition curve with a large enough effect in the signal ratio, with a control signal flat, not every such curve was filed as active; inconclusive = small, poorly fitted or top-dose-only effect, or effect the other way, or a change in a side signal; the % refers to the signal ratio;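 also: plate controls were basal doxycycline-induced cells for no effect and cells given 10 µM MG132 for full effect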
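TMD8 ABC-DLBCL cells carrying doxycycline-inducible green luciferase fused to IkappaBalpha plus unfused red luciferase were exposed to compounds (up to 46 uM) for 4 hrs at 37C. Activity came from the overlap-corrected green/red luminescence ratio.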
uPA surface inh – cell surface uPA generation inhibition. cell surface uPA generation assay, qHTS. Potency, µM (highest dose often 38.3 µM), for inactives: at the highest dose activity change, negative = inhibition, actives largely listed as inhibitors. hit rate 0.31% among 330,000. AID 540303; active = well fitted inhibition curve with a large enough effect; inconclusive = small, poorly fitted or top-dose-only effect; inactive = no such curve, though single readings can be large or run the other way; tested in mouse RAW 264.7 cells; also: % is scaled to controls: 0 for no effect and ±100 for the full control effect; nearly all actives have a fitted effect of over 55% in size
Mito fusion yeast – inhibitors of mitochondrial division or activators of mitochondrial fusion | S. cerevisiae fusion-defective mutant growth rescue, CellTiterGlo 48 h | Potency, µM (highest dose often 46.1 µM), without a hit: at the highest dose growth rescue (activation), hits mostly activators | hit rate 0.23% among 320,000 | AID 485298; also: % of control where 0% means no effect; nearly all actives have a fitted effect of over 45% in size
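Read-out: ATP-based luminescence (CellTiterGlo, 10 min ambient) reporting growth of fusion-defective ts yeast after 48 hours at 37C on glycerol/ethanol YPEG medium in the presence of compound.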
RORg inh – ROR gamma (mouse) transcription inhibition; P51450; Drosophila S2 Gal4-RORgamma UAS-luciferase reporter, 20 h; Potency, µM (titrated, usually from 53.6 µM), for inactives: top-dose activity change, negative = inhibition, hits mostly inhibitors; hit rate 5.4% among 310,000; also: % is scaled to controls: 0 for no effect and ±100 for the full control effect; nearly all actives have a fitted effect of over 60% in size
Target sequence (P51450 whole entry, looked up, the tested form may be a part): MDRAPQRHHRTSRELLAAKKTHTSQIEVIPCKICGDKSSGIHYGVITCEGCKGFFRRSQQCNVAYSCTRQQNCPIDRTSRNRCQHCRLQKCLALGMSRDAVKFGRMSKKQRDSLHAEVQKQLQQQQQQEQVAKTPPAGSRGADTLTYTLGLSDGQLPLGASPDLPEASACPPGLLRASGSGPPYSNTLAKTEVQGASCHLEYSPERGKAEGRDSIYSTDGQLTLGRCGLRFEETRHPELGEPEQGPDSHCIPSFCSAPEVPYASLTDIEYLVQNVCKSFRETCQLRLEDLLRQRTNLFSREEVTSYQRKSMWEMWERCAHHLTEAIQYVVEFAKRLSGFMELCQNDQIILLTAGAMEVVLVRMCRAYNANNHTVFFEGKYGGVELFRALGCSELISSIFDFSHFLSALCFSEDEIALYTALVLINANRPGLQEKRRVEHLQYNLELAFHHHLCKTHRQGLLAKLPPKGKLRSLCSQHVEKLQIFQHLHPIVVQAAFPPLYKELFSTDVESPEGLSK
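Stable Schneider cell line, Gal4 DNA-binding domain fused to ROR gamma, UAS-luciferase. Cmpd 1 hr RT → CuSO4 700 uM final → 20 hr RT → luciferase reagent 10 min → luminescence.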
The depositor's hits bear a star; [ ] = dose if it differs, or a comment. This is a sample that favours compounds with a hit; in the whole collection about 5.5% have one here. Unless noted, calls follow the shape of the dose curve; as a rule, active = well fitted curve in the direction sought with a large enough effect; inconclusive = small, poorly fitted or top-dose-only effect, or another doubt; inactive = no such curve, though single readings can be large; an effect the other way counts as inactive or inconclusive. Potency is read from the fitted curve at half-maximal effect.

How did CCN1CCN(c2ccc(S(=O)(=O)N3CCCCC3)cc2N)CC1 do in these assays?
a7 integrin act: inconclusive; Chronic BCR inh: 1%; uPA surface inh: 5%; Mito fusion yeast: 3%

Results for Cc1cc(C(=O)CSc2nnc(-c3cccs3)n2Cc2ccccc2)c(C)n1C ?
a7 integrin act: 13%; VP16 counter: 3%; Chronic BCR inh: inconclusive; uPA surface inh: 6%; Mito fusion yeast: 6%; RORg inh: 43%

What do the screens show for `N#CCCN(C(=O)COC(=O)C1CCN(S(=O)(=O)c2cccs2)CC1)c1ccccc1`?
a7 integrin act: -9%; VP16 counter: -11%; Chronic BCR inh: 3%; uPA surface inh: -2%; Mito fusion yeast: 5%; RORg inh: -1%

How did CC(C)(C)n1nnnc1C(c1cccnc1)N(Cc1ccccc1)Cc1ccco1 (stereo not given) do in these assays?
a7 integrin act: 2%; VP16 counter: -13%; Chronic BCR inh: 2%; uPA surface inh: 7%; Mito fusion yeast: 5%; RORg inh: -10%

How did O=C(c1cccc(F)c1)N1CCC2(CC1)CN(c1ccc(-c3ccccc3)cc1)C2 do in these assays?
VP16 counter: 16µM*; RORg inh: 11%

Results for Cc1cccc(NS(=O)(=O)c2ccc(C(=O)NCC(c3ccco3)N3CCCCC3)cc2)c1C (stereo not given) ?
a7 integrin act: -17%; Chronic BCR inh: 3%; uPA surface inh: -2%; Mito fusion yeast: -2%

What do the screens show for `Cc1ccc(C(=O)N/N=C/c2cc(C)n(-c3ccc(Br)cc3)c2C)cc1[N+](=O)[O-]`?
a7 integrin act: -17%; VP16 counter: 1.4µM*; Chronic BCR inh: 8%; uPA surface inh: -3%; Mito fusion yeast: 1%; RORg inh: 0.4µM*

How did CCN(CC(=O)NCc1ccc(Cl)cc1)C(=O)c1sccc1C do in these assays?
a7 integrin act: 0%; Chronic BCR inh: 0%; uPA surface inh: -21%

Results for Cn1c(=O)c([N+](=O)[O-])c(NCC2CCCO2)c2ccccc21 (stereo not given) ?
a7 integrin act: 22%; VP16 counter: -4%; Chronic BCR inh: -8%; uPA surface inh: -3%; Mito fusion yeast: 5%; RORg inh: -26%

What do the screens show for `Cc1ccccc1NC(=S)NC(=O)c1cc(-c2ccccc2)nc2ccccc12`?
a7 integrin act: -21%; VP16 counter: 4µM*; Chronic BCR inh: inconclusive; uPA surface inh: 7%; Mito fusion yeast: -7%; RORg inh: 1.8µM*

How did CC1=C(/C=C/C(C)=C/C=C/C(C)=C/C(=O)Oc2c(C)c(C)c3c(c2C)CC[C@@](C)(CCC[C@H](C)CCC[C@H](C)CCCC(C)C)O3)C(C)(C)CCC1 do in these assays?
VP16 counter: 5%; RORg inh: 2%

Results for C=C(C)CNC(=S)N/N=C1\CCCCc2ccccc21 ?
a7 integrin act: -35%; VP16 counter: 1.8µM*; Chronic BCR inh: inconclusive; uPA surface inh: -5%; Mito fusion yeast: 13%; RORg inh: 1.4µM*

Results for COc1ccc(NS(=O)(=O)c2ccc(NC(=O)C3CCCO3)cc2)cc1 (stereo not given) ?
a7 integrin act: -14%; VP16 counter: -8%; Chronic BCR inh: 1%; uPA surface inh: 1%; Mito fusion yeast: -3%; RORg inh: 37%

What do the screens show for `CNc1cc(C)c(C#N)c2nc3ccccc3n12`?
a7 integrin act: 24%; VP16 counter: -8%; Chronic BCR inh: 0%; uPA surface inh: -2%; Mito fusion yeast: 2%; RORg inh: 17%

Results for O=C(COc1ccccc1Br)NC1CCCC1 ?
a7 integrin act: 10%; VP16 counter: 17%; Chronic BCR inh: -3%; uPA surface inh: 0%; Mito fusion yeast: 21%; RORg inh: 10%

How did Cc1nc2cc(NC(=O)Nc3ccccc3Cl)ccc2n1C do in these assays?
a7 integrin act: -11%; VP16 counter: 11µM*; Chronic BCR inh: inconclusive; uPA surface inh: -14%; Mito fusion yeast: -5%; RORg inh: 5µM*

Results for Nc1nc(NC2CC2)c2ncn([C@H]3C=C[C@@H](CO)C3)c2n1 ?
VP16 counter: -16%; RORg inh: 1%[10 µM]

What do the screens show for `COc1ccc2oc(=O)c(/C(C)=N/NC(=O)c3ccncc3)cc2c1`?
a7 integrin act: 2%; VP16 counter: inconclusive; Chronic BCR inh: inconclusive; uPA surface inh: -5%; Mito fusion yeast: -7%; RORg inh: 13µM*

Results for COc1ccc(/C=C/c2noc(-c3ccccc3O)n2)cc1 ?
a7 integrin act: 26%; VP16 counter: inconclusive; Chronic BCR inh: inconclusive; uPA surface inh: 2%; Mito fusion yeast: -2%; RORg inh: inconclusive

How did Cc1ccc(NC(=S)N2CCCC2)cc1Cl do in these assays?
a7 integrin act: inconclusive; VP16 counter: inconclusive; Chronic BCR inh: 2%; uPA surface inh: 1%; Mito fusion yeast: -9%; RORg inh: 16µM*

How did O=c1[nH]c(-c2ccccn2)nc2sc(-c3ccccc3)cc12 do in these assays?
a7 integrin act: -63%; VP16 counter: 1.4µM*; Chronic BCR inh: inconclusive; uPA surface inh: -11%; Mito fusion yeast: 7%; RORg inh: 0.32µM*

What do the screens show for `CC(C)C1Cc2c(sc3[nH]c(=S)n(Cc4ccccc4)c(=O)c23)CO1` (stereo not given)?
a7 integrin act: -19%; VP16 counter: 0.56µM*; Chronic BCR inh: 14%; uPA surface inh: 3%; Mito fusion yeast: 4%; RORg inh: 0.45µM*

How did Cc1nn(C)c(C(=O)NNC(=S)Nc2ccc(F)cc2)c1[N+](=O)[O-] do in these assays?
a7 integrin act: 15%; VP16 counter: inconclusive; Chronic BCR inh: 0%; Mito fusion yeast: 0%; RORg inh: 7.9µM*

How did CCCCNC(=S)N(C)/N=C/c1c(C)[nH]c2ccccc12 do in these assays?
a7 integrin act: -14%; VP16 counter: inconclusive; Chronic BCR inh: -3%; uPA surface inh: 4%; Mito fusion yeast: 19%; RORg inh: 13µM*

What do the screens show for `O=c1c2ccccc2nc(/C=C/c2ccc([N+](=O)[O-])o2)n1CCCO`?
a7 integrin act: inconclusive; VP16 counter: 7.1µM*; Chronic BCR inh: inconclusive; uPA surface inh: -3%; Mito fusion yeast: -20%; RORg inh: 8.9µM*

Results for COc1cc([N+](=O)[O-])cc(/C=C2/SC(=S)N(Cc3ccccc3)C2=O)c1O ?
a7 integrin act: 3%; VP16 counter: 5µM*; Chronic BCR inh: 2%; uPA surface inh: 2%; Mito fusion yeast: -7%; RORg inh: inconclusive

What do the screens show for `CCOC(=O)C1=C(c2ccccc2)O/C(=C(/C#N)C(F)(F)F)S1`?
VP16 counter: 16µM*; Chronic BCR inh: inconclusive; Mito fusion yeast: -3%; RORg inh: 14µM*
